Bioassay records from PubChem BioAssay.
Most compounds without a hit are left out; they make up all but 11% or so of the library.
HEK cytotox = Cytotoxic Profiling in HEK 293 Cell Line of Diverse Libraries Using Quantitative High-Throughput Screening; HEK 293 viability, ATP luminescence (CellTiter-Glo), 48-72 h; Potency, µM (highest dose often 115 µM), without a hit: at the top dose activity change, negative = cytotoxicity, usual class: inhibitors; hit rate 6.6% among 94,000; note: nearly all actives have a fitted effect of over 60% in size
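qHTS cytotoxicity; HEK 293, 250 cells/well; compound pinned; 48 or 72 hr, 37 degree Celsius, 5% CO2, 95% humidity; CellTiter-Glo, 10 min RT; luminescence (ATP).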
NIH3T3 tox = Cytotoxic Profiling in NIH 3T3 Cell Line of Diverse Libraries Using Quantitative High-Throughput Screening; NIH 3T3 viability, CellTiter-Glo ATP luminescence, 48-72 h; Potency, µM (titrated, usually from 96.7 µM), for the others: top-dose activity change, negative = cytotoxicity, actives largely listed as inhibitors; hit rate 4.3% among 94,000; AID 1345082, 2018; note: nearly all actives have a fitted effect of over 55% in size
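Mouse fibroblast NIH 3T3 cells, 400 per well, received compound via pintool and were incubated for 48 or 72 hr prior to CellTiter-Glo ATP luminescence measurement.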
NPR1 antag = Natriuretic polypeptide receptor (hNpr1) antagonism - Primary qHTS. HEK293 hNpr1 GloSensor cGMP, ANP-stimulated luminescence. Potency, µM (highest dose often 46.3 µM), for the others: top-dose activity change, negative = inhibition, usual class: inhibitors. hit rate 1.6% among 76,000; calls by dose curve; note: nearly all actives have a fitted effect of over 60% in size
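Compound pre-incubated 30 min at room temperature on GloSensor-loaded HEK293 cells stably carrying hNpr1 and the pGS-40F cGMP biosensor. Stimulation uses hNppA at 0.1 nM final; luminescence is taken at baseline and 20 min post-agonist.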
FLuc inh = Firefly luciferase inhibition profiling of diverse chemical library using quantitative high-throughput screening; Luciferin 4-monooxygenase (Photinus pyralis), P08659; purified P. pyralis luciferase, luminescence, biochemical; Potency, µM (doses to about 115 µM), usual class: inhibitors; hit rate 2.5% among 76,000; AID 1347043, 2019; note: nearly all actives have a fitted effect of over 65% in size
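Cell-free enzyme assay, 10nM P. pyralis luciferase, luciferin and ATP each at 10uM. Inhibition profiled over a 6-point titration, read as luminescence.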
Active calls of the source: *; i = inactive; ? = inconclusive; . = no result shown; ! = not active in a repeat; [ ] = dose if it differs, or a comment. Unless noted, calls come from the whole dose curve; as a rule, active = well fitted curve in the direction sought with a large enough effect; inconclusive = small, poorly fitted or top-dose-only effect, or another doubt; inactive = no such curve, though single readings can be large; an effect the other way counts as inactive or inconclusive. % is set by controls: 0 for no effect and ±100 for the full control effect; potency is the fitted concentration of half-maximal effect.

SMILES | HEK cytotox | NIH3T3 tox | NPR1 antag | FLuc inh
OCC1(CN2CCCC2)CCN(Cc2cc(F)cc(F)c2)CC1 | -5.2% | -30.0% | 7.4% | i
CC(C)(C)C(=O)Nc1cnc(-c2cccnc2)nc1 | -8.6% | -22.8% | -10.4% | 28.2µM*
CN1C[C@@H](NC(=O)c2ccc(F)cc2)C[C@H]1c1nc(-c2ccc(Cl)cc2)no1 | ? | ? | -2.1%[70.6 µM] | i
c1ccc(-c2n[nH]c(CC3CCNC3)n2)cc1 (centres undefined) | 3.1% | i | -2.0% | i
COc1cc(NC(=O)c2cc3c(N4CCSCC4)nc(C)cn3n2)cc(OC)c1OC | 35.5µM* | ? | -24.9% | i
O=C(CCc1nc2ccccc2[nH]1)N1CCCC(Cc2noc(-c3ccccc3)n2)C1 (centres undefined) | 22.4µM* | ? | ? | i
COC1CCN(C(=O)Cc2c[nH]c3ncc(-c4cnn(C)c4)cc23)CC1 | ? | 44.7µM* | 5.7%[70.6 µM] | i
CCCCNC(=O)C1CCN(C(=O)c2ncn3c2COC(c2ccc(OC)cc2)C3)CC1 (centres undefined) | -4.8% | i | -0.9% | i
O=C(Nc1ccccc1)N1CCC(C(=O)N2CCC(c3ccccc3)CC2)CC1 | -40.0% | ? | . | .
CN(C)c1ccc(-n2cnc3cccnc32)cc1 | ? | ? | 14.6%[70.6 µM] | 35.5µM*
CN(C)c1ccc(CN2CCC3(CC2)CC(=O)c2ccc(Cl)cc2O3)cc1 | ? | ? | 13.7% | i
O=C(Nc1cccc(Cl)c1)c1ccc2oc(-c3ccccn3)nc2c1 | ? | -24.0% | . | .
c1cc(-c2ccnc3nc(CCC4CCCC4)nn23)ccn1 | -1.9% | 35.5µM* | -1.4% | i
O=C(NCc1cccc(Cl)c1)C1CCCN(Cc2cccc(-c3ccsc3)c2)C1 (centres undefined) | 31.6µM* | 39.8µM* | . | .
O=C1NC(=NC2CCCC2)C2(CCN(CC3CC3)C2)N1c1cccnc1 (centres undefined) | 0.9% | ? | . | .
O=C(c1ccc(C(F)(F)F)cc1)N1CCCC(C(=O)N2CCCC2c2nc3ccncc3[nH]2)C1 (centres undefined) | -0.7% | -18.3% | . | .
O=[S+]1([O-])CCN(Cc2ccc(-c3cnc4c(OCc5ccccc5)nccn34)cc2)CC1 | 35.5µM* | 22.4µM* | 11.2µM* | ?
COc1cccc(-c2cnc3n[nH]c(-c4ccccc4)c3n2)c1 | 56.2µM* | 39.8µM* | -4.5%[70.6 µM] | i
Cc1csc(Nc2ccc3c(n2)CN(C)C(=O)CO3)n1 | 17.8µM* | 31.6µM* | 0.7%[70.6 µM] | i
COc1cc(CN(C)C(=O)c2c(C)noc2-c2cccc(F)c2)cc(OC)c1OC | 44.7µM* | ? | 1.3% | i
CC1=C[C@@H](CNS(=O)(=O)c2ccccc2)[C@H](C(C)C)C[C@H]1CC(=O)NCc1ccc(C#N)cc1 | ? | ? | -7.2% | i
O=C(c1ccc2oc(-c3ccnc(Cl)c3)nc2c1)N1CCOCC1 | ? | 35.5µM* | . | .
COc1ccc(CCC(=O)N2CCC(F)(C(=O)N3CCCC3)CC2)cc1 | ? | -26.5% | . | .
COC(=O)[C@@H]1Cc2c([nH]c3ccccc23)[C@H]2C[C@@H](NCCCn3ccnc3)C[C@@H](c3ccc(Cl)c(F)c3)N21 | 28.2µM* | 25.1µM* | 0.3% | i
O=C(NCc1ccncc1)c1nc2c(o1)CCN(Cc1ccccc1)CC2 | ? | -26.4%[138 µM] | -23.7%[70.6 µM] | i
SMILES | HEK cytotox | NIH3T3 tox | NPR1 antag | FLuc inh
Cc1oc2c(c1C(=O)NC1CCCC1)CN(Cc1ccc(F)cc1)CC2 | ? | -34.1% | -18.7% | i
O=C(O)COc1ccc(-c2nccc3c2C(=O)N(Cc2c[nH]c4ccccc24)CC(CNC(=O)Cc2ccccc2)O3)cc1 (centres undefined) | -0.9% | ? | -1.2% | i
COCCn1ccc2c(C3=CCOCC3)nc(-c3cccc(N[S+](C)(=O)[O-])c3)cc21 | ? | 35.5µM* | -2.7%[70.6 µM] | i
CN1Cc2ccc(NCc3ccccc3)nc2C(C)(C(=O)NCCCn2ccnc2)C1 (centres undefined) | ? | ? | -1.6%[70.6 µM] | i
O=C(C1CCCC1)N1CCCC1c1nc(C2CCOCC2)no1 (centres undefined) | -10.0% | -15.1% | 23.2% | i
O=C(NC1CCCCC1)O[C@@H]1CO[C@H]2[C@@H]1OC[C@@H]2n1nnnc1Sc1ccccc1 | 100µM* | ? | -10.7%[70.6 µM] | i
Cc1nn(-c2cccc(Br)c2)c(C)c1[C@@H]1C=C[C@@H](NCc2cccc(C#N)c2)C1 | ? | ? | -19.9% | 39.8µM*
O=C(c1ccc2[nH]ccc2c1)N1CCC2(CC1)Nc1ccccc1NC2=O | 39.8µM* | -14.4% | -9.7% | i
Cc1noc(-c2cn(C3CCN(C(=O)c4ccc(F)c(Cl)c4)CC3)nn2)n1 | -13.7% | ? | -1.3% | i
CN(Cc1cc2cc(F)ccc2[nH]1)C(=O)C1CCC(=O)N(C2CCCC2)C1 (centres undefined) | ? | ? | -16.6% | i
Fc1ccc(CN2CC[C@H](c3nc4cc(Cl)ccc4o3)C2)cc1F | 89.1µM* | ? | -27.6%[70.6 µM] | i
O=C(NCc1ccccc1Cl)C1CCN(C(=O)c2ncn3c2COC(c2ccc(F)cc2)C3)CC1 (centres undefined) | -0.3% | i | 5.4% | ?
O=C(C1CCCCN1Cc1ccc(-c2ccsc2)cc1)N1CCOCC1 (centres undefined) | ? | -23.2% | . | .
Cc1ccc(-c2cccc(CN3CCCC(NC(=O)c4c(C)noc4C)C3)c2)cc1Cl (centres undefined) | 22.4µM* | ? | . | .
Cc1cn2nc(C(=O)Nc3ccc(OC(F)(F)F)cc3)cc2c(N2CCSCC2)n1 | ? | ? | 3.9% | i
COc1ccc(OC)c(C(O)Cn2ccn3nc(-c4ccc(C(C)C)cc4)cc3c2=O)c1 (centres undefined) | 31.6µM* | -9.3% | ? | ?
CCCCN1CCN(C(=O)c2csc(N3CCN(c4cccc(Cl)c4)CC3)n2)CC1 | 22.4µM* | ? | -29.9% | i
c1cnc2nc(-c3ccncc3)[nH]c2c1 | -19.8%[230 µM] | ? | -2.1%[70.6 µM] | i
O=C(NCCc1ccc(F)cc1)C1CN(C2CCCC2)C(=O)N1 (centres undefined) | i | i | . | .
CC(C)CCN1CCn2c(nnc2-c2ccccc2)C1 | -9.9%[172 µM] | ? | . | .
COc1ccccc1Nc1cnc2ccc(-c3cccc(CO)c3)nn12 | ? | ? | ? | i
O=[S+]1([O-])NCC2(CCN(Cc3ccc(OC(F)(F)F)cc3)C2)Nc2ccccc21 (centres undefined) | 79.4µM* | ? | 9.4% | i
COC(=O)c1ccc2nc(CO[C@H]3CN(Cc4ccc(C(F)(F)F)cc4)C[C@H]3F)[nH]c2c1 | 50.1µM* | ? | ? | i
CN1CCC(NC(=O)C(C)(C)Oc2nn(Cc3cccc(Cl)c3)c3ccccc23)CC1 | 39.8µM* | 31.6µM* | -26.1%[70.6 µM] | i
COc1ccc(C2Cn3nnc(C(=O)N4CCC(C(=O)Nc5cc(C)cc(C)c5)CC4)c3CO2)cc1 (centres undefined) | 35.5µM* | 44.7µM* | -0.1% | i
